The Inhibition is how much of the control response was suppressed. A higher Inhibition goes with a response far below the control.

Format in all cases: functional
Experiment [1] relates to Plasmodium falciparum. Put plainly: GSK_TCMDC: Inhibition of Plasmodium falciparum 3D7 in whole red blood cells, using parasite LDH activity as an index of growth. Test compounds present at 2uM.
Experiment [2] relates to Plasmodium falciparum. Put plainly: GSK_TCMDC: Inhibition of Plasmodium falciparum Dd2 in whole red blood cells, using parasite LDH activity as an index of growth. Test compounds present at 2uM.
The next experiment concerns HepG2. As to the kind of experiment: GSK_TCMDC: Percent inhibition of human HepG2 cell line. Test compounds present at 10uM.

With `COc1ccc(CNCCCCCCCNCc2ccc(Cl)c(Cl)c2)cc1Cl`, the Inhibition in the experiment on Plasmodium falciparum [1] came to 90%; with Plasmodium falciparum [2], 18%; with HepG2, 27%.
For `COc1ccc(NC(=O)Nc2cc(C)nc3ccccc23)cc1Cl` the same measures were 100%, 49% and 4%.
Take `O=C(NCCN1CCC(NC(=O)c2ccc(-c3ccccn3)s2)CC1)c1ccc(Cl)c(Cl)c1.O=C(O)C(F)(F)F`: the Inhibition with Plasmodium falciparum [1] is given as 97%; with Plasmodium falciparum [2] it was 48%; with HepG2 it was 24%.
For `CC(=O)c1ccc(N2CCN(CCC3(c4ccc(Cl)c(Cl)c4)COCN(C(=O)c4ccccc4)C3)CC2)cc1` (configuration not stated) the same measures were 88%, 95% and 12%.
Take `Clc1ccc2c(NCCc3ccccn3)ccnc2c1`: the Inhibition is 92% in the experiment on Plasmodium falciparum [1], 72% in the experiment on Plasmodium falciparum [2] and 13% with HepG2.
Take `Cc1ccc(-n2cc(CNCCCn3ccnc3)c(-c3cccc(C)c3)n2)cc1`: the Inhibition is 99% in the experiment on Plasmodium falciparum [1], 36% with Plasmodium falciparum [2] and 9% with HepG2.
On to `O=C(Nc1ccc(C(F)(F)F)cc1)c1ccc(S(=O)(=O)NC2CCN(Cc3ccccc3)C2)cc1.O=C(O)C(F)(F)F` (configuration not stated), for which the Inhibition is 100% in the experiment on Plasmodium falciparum [1], 5% with Plasmodium falciparum [2] and 42% with HepG2.
`CCc1sc(-c2ccc(C(C)(C)C)cc2)nc1C(=O)NCCCN1CCCC1=O`: the figures for the Inhibition in the experiment with Plasmodium falciparum [1], in the experiment with Plasmodium falciparum [2] and with HepG2 were 84%, 69% and 0%, respectively.
Regarding `COc1ccccc1CCNc1nc(C)cc(N[C@@H](Cc2ccccc2)C(=O)NCCc2ccccc2)n1.O=C(O)C(F)(F)F`, the Inhibition with Plasmodium falciparum [1] is 100%; in the experiment with Plasmodium falciparum [2], 89%; in the experiment on HepG2 it was 16%.
Taken in the same sequence, the figures for `CCc1cn(CCCOC)c2ccc(C(=O)N[C@@H](Cc3ccccc3)[C@H](O)CNCc3cccc(C(F)(F)F)c3)cc12` were 93%, 78% and 8%.
As for `O=C(C=Cc1ccc(Cl)c(Cl)c1)NCCCCCN1CCCC(CCCNC(=O)c2sc3ccccc3c2Cl)C1` (configuration not stated), the Inhibition came to 88% with Plasmodium falciparum [1], 32% in the experiment on Plasmodium falciparum [2] and 82% in the experiment with HepG2.
Take `O=C(Nc1cccc(N2CCC(NCCCn3ccnc3)CC2)c1)c1cccc(C(F)(F)F)c1`: the figures for the Inhibition with Plasmodium falciparum [1], in the experiment on Plasmodium falciparum [2] and in the experiment on HepG2 were 100%, 2% and 8%, respectively.
For the compound `CC(C)(C)c1ccccc1SC1=C(O)CC2(CCNCC2)OC1=O.Cl`, the figures for the Inhibition in the experiment with Plasmodium falciparum [1], in the experiment with Plasmodium falciparum [2] and in the experiment with HepG2 were 99%, 0% and 0%, respectively.
Regarding `N#Cc1cccc(C(=O)Nc2ccc(-c3ccc(CN4CCCC4)cc3)cc2)c1.O=C(O)C(F)(F)F`, the Inhibition is 92% with Plasmodium falciparum [1], 32% in the experiment with Plasmodium falciparum [2] and 38% in the experiment on HepG2.
In the case of `COc1ccccc1CCNC(=O)c1cc(Br)cc(N2CCN(c3ccncc3)CC2)c1.O=C(O)C(F)(F)F`, the Inhibition is on record as 84% with Plasmodium falciparum [1], 32% with Plasmodium falciparum [2] and 38% with HepG2.
For the compound `Cc1nc(NC(=N)N)nc2ccc(C(C)(C)C)cc12.Cl`, the Inhibition in the experiment on Plasmodium falciparum [1] came to 96%; in the experiment with Plasmodium falciparum [2], 91%; in the experiment with HepG2, 4%.
Regarding `CCNC[C@@H](O)[C@H](Cc1ccccc1)NC(=O)c1cc2c3c(c1)c(CC)cn3CCS(=O)(=O)N2C.O=CO`, the Inhibition in the experiment on Plasmodium falciparum [1] stood at 99%; in the experiment with Plasmodium falciparum [2], 65%; in the experiment with HepG2, 0%.
Regarding `Cc1ccccc1OCC(=O)Nc1ccc(-c2nc3cc4ccccc4cc3[nH]2)cc1`, the Inhibition in the experiment with Plasmodium falciparum [1] is 100%; in the experiment on Plasmodium falciparum [2] it was 51%; in the experiment on HepG2, 24%.
For `Cc1cc(CNCCCCCCCNCc2ccc(-c3ccccc3)cc2)ccc1O` the same measures were 97%, 6% and 49%.
As for `N#Cc1cccc(CN2CCCN(c3ccc(NC(=O)c4cccs4)cc3)CC2)c1.O=C(O)C(F)(F)F`, the Inhibition in the experiment on Plasmodium falciparum [1] amounted to 96%; in the experiment on Plasmodium falciparum [2] it was 95%; in the experiment with HepG2 it was 0%.
In the case of `O=C(CCc1c[nH]cn1)Nc1ccc(-c2ccc(-c3nc4cc(F)ccc4[nH]3)cc2)cc1`, the Inhibition in the experiment with Plasmodium falciparum [1] stood at 99%; in the experiment with Plasmodium falciparum [2], 58%; in the experiment with HepG2, 26%.
Regarding `O=C(/C=C/c1ccc(Cl)c(Cl)c1)NCCCCCN1CCCN(C(=O)Nc2ccc(F)c(Cl)c2)CC1`, the figures for the Inhibition in the experiment with Plasmodium falciparum [1], in the experiment on Plasmodium falciparum [2] and in the experiment with HepG2 were 95%, 0% and 31%, respectively.
Consider `OC(CNCc1ccccc1OCc1ccccc1)c1cc(C(F)(F)F)cc(C(F)(F)F)c1` (configuration not stated), for which the Inhibition in the experiment with Plasmodium falciparum [1] worked out at 100%; in the experiment on Plasmodium falciparum [2] it was 99%; with HepG2, 3%.
Take `COc1ccccc1-n1c(SCC(=O)Nc2ccccc2F)nc2cccnc21`: the Inhibition in the experiment on Plasmodium falciparum [1] stood at 96%; in the experiment on Plasmodium falciparum [2], 88%; in the experiment with HepG2, 0%.
`O=C(NCCCN1CCC(N2CCCCC2)CC1)c1ccc(N2CCOc3ccccc32)s1`: the figures for the Inhibition in the experiment with Plasmodium falciparum [1], in the experiment with Plasmodium falciparum [2] and in the experiment with HepG2 were 100%, 12% and 37%, respectively.
Consider `Cc1cc2nc(-c3ccc(OCC(=O)NCc4ccc(C(C)(C)C)cc4)cc3)[nH]c2cc1C`, for which the Inhibition is given as 94% in the experiment on Plasmodium falciparum [1], 0% with Plasmodium falciparum [2] and 11% with HepG2.
For `CNC(=O)c1cnc(Nc2ccc(N3CCN(C)CC3)c(C)c2)nc1NC.Cl`, the results for the Inhibition in the experiment on Plasmodium falciparum [1], in the experiment with Plasmodium falciparum [2] and with HepG2 were 97%, 38% and 19%, respectively.
On to `CN1CCC(C(=O)N(Cc2ccc(-c3ccc(CNCCc4ccccc4)cn3)cc2)C2Cc3ccccc3C2)CC1.O=C(O)C(F)(F)F`, for which the Inhibition in the experiment on Plasmodium falciparum [1] came out at 88%; in the experiment with Plasmodium falciparum [2], 97%; in the experiment on HepG2, 65%.
For `CC1CN(c2ccc(NC(=O)c3ccc(F)cc3)cc2)CCN1Cc1cccc(F)c1.O=C(O)C(F)(F)F` (configuration not stated) the same measures were 81%, 76% and 11%.

Source of the values: ChEMBL document CHEMBL1157539, “Thousands of chemical starting points for antimalarial lead identification” (Nature, 2010).
